A selection: hits, their analogues and other compounds. The true share with any hit is near 19%.
uPA generation: cell surface uPA generation inhibition; cell surface uPA generation assay, qHTS; Potency, µM (series often up to 38.3 µM), without a hit: at the highest dose activity change, negative = inhibition, usual class: inhibitors; actives 0.31% (n = 330,000); AID 540303; active = well fitted inhibition curve with a large enough effect; inconclusive = small, poorly fitted or top-dose-only effect; inactive = no such curve, though single readings can be large or run the other way; tested in mouse RAW 264.7 cells; also: potency is read from the fitted curve at half-maximal effect; nearly all actives have a fitted effect of over 55% in size
HT1080NT lethal: kills 2HG-producing HT-1080-NT fibrosarcoma cells. HT-1080-NT fibrosarcoma viability, CellTiter-Glo ATP luminescence, 48 h. Potency, µM (doses to about 46.1 µM), for the others: at the highest dose activity, negative = less viability, actives largely listed as cytotoxic. actives 1.6% (n = 360,000). AID 686970;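 also: NT is the 2HG producing partner of a matched IDH1 knockdown line; potency is read from the fitted curve at half-maximal effect; 0% = DMSO-treated cells and -100% = media-only wells without cells; nearly all actives have a fitted effect of over 55% in size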
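A 48-hour cytotoxicity screen used HT-1080-NT cells plated 2 hours before compound delivery. ATP-based CellTiter-Glo luminescence measured viability, normalized to DMSO and no-cell controls.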
IL-1B inflam inh: blocks inflammasome-driven IL-1 beta release; THP-1 LPS/ATP IL-1B secretion, AlphaLISA, 16 h; stronger effect = lower value; activity change, % at 57.5 µM; actives 4.7% (n = 360,000); AID 743279; in the data active = activity change below about -50%; inconclusive = mostly about -30% to -49%
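Secreted IL-1B measured by AlphaLISA bead assay after 16 h compound exposure of THP-1 cells; compounds (final up to 57.5 uM) added 1 h before LPS (250 ng/mL) and ATP (1.25 mM) stimulation; lower signal means less secretion.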
HT1080 IDH1KD tx: HT-1080 IDH1 knockdown cell toxicity (counter line) | actives 2% (n = 360,000) | Potency, µM (series often up to 46.1 µM), for the others: at the highest dose activity, negative = toxicity, usual class: cytotoxic | HT-1080 IDH1 knockdown viability, ATP luminescence, 48 h;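 also: potency is read from the fitted curve at half-maximal effect; 0% = DMSO wells and -100% = cell-free medium wells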
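HT-1080-IDH1KD cells (IDH1 knocked down), 750/well in RPMI with 5% FBS, treated with compound 48 h at 37 degrees C. Viability by CellTiter-Glo luminescence, normalised to DMSO and no-cell wells; concentration-response curves classed.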
TDP1 cell CPT: DT40-hTDP1 cell growth loss with CPT. chicken DT40 Tdp1-/-;hTDP1 cells + 20 nM CPT, ATP luminescence, 48 h. Potency, µM (highest dose often 46.2 µM), for the others: at the top dose activity change, negative = growth inhibition, actives largely listed as inhibitors. actives 12% (n = 420,000). AID 686979; also: potency is read from the fitted curve at half-maximal effect; nearly all actives have a fitted effect of over 55% in size
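Cell growth measured by CellTiter-Glo luminescence after a minimum 48 h, 37 C compound exposure with 20 nM CPT in Tdp1-knockout DT40 cells stably expressing hTDP1, seeded 400/well; qHTS titration format.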
DT40 TDP1 no CPT: qHTS for Inhibitors of human tyrosyl-DNA phosphodiesterase 1 (TDP1): qHTS in cells in absence of CPT | AID 686978, 2013 | actives 15% (n = 420,000) | Potency, µM (highest dose often 46.2 µM), without a hit: at the top dose activity change, negative = growth inhibition, most hits filed as inhibitors | DT40 Tdp1-/- hTDP1 cells, no CPT, ATP luminescence, 48 h; also: potency is read from the fitted curve at half-maximal effect; nearly all actives have a fitted effect of over 55% in size
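Growth kinetics read by CellTiter-Glo luminescence after ≥48 hr at 37 °C. Cells: DT40 Tdp1-/- stably carrying human TDP1, 400 per well, compound exposure in the absence of CPT (DMSO vehicle).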
An asterisk follows results filed as active; i = inactive; ? = inconclusive; · = no result given; ! = repeats disagree; [ ] = remark or other dose. Unless noted, calls follow the shape of the dose curve; as a rule, active = well fitted curve in the direction sought with a large enough effect; inconclusive = small, poorly fitted or top-dose-only effect, or another doubt; inactive = no such curve, though single readings can be large; an effect the other way counts as inactive or inconclusive. Unless noted, % is scaled to controls: 0 for no effect and ±100 for the full control effect.

SMILES	uPA generation	HT1080NT lethal	IL-1B inflam inh	HT1080 IDH1KD tx	TDP1 cell CPT	DT40 TDP1 no CPT
NC(=O)c1ccc(NC(=O)COC(=O)CCN=C2NS(=O)(=O)c3ccccc32)cc1	?	5%	0	8%	-1%	16%
O=C(COC(=O)c1ccc(Br)cc1)NCc1ccc(F)cc1	3%	-3%	-22	9%	4%	7%
COCCN1CCN(C(=O)c2ccc3nc(Cc4ccc(OC)c(OC)c4)oc3c2)CC1	-4%	7.3µM*	i	-10%	12µM*	6.5µM*
CN(C)CCCN(C(=O)CCS(=O)(=O)c1ccccc1)c1nc2cc3c(cc2s1)OCO3	-13%	-11%	-107*	6%	1.3µM*	1.5µM*
CCN(CC(=O)Nc1ccc(OC)cc1)C(=O)Cc1ccsc1	3%	0%	4	5%	19%	2%
COc1ccc(CNC(=O)c2ccccc2C(=O)O)cc1	-7%	8%	0	11%	-4%	-17%
COc1ccc(CCn2c(=N)c(C(=O)NCCN3CCOCC3)cc3c(=O)n4ccccc4nc32)cc1OC	-3%	?	-29	0%	?	-17%
CCC(C)NC(=O)c1ccccc1C(=O)NC(C)CC (configuration not stated)	5%	11%	12	-3%	-2%	-10%
Cc1cc(/C=N/NC(N)=S)c(C)n1-c1ccc(Cl)c(Cl)c1	-2%	-4%	108	?	2.6µM*	3.7µM*
Cc1c(C(=O)N(C)C2CCOC2)cnn1-c1ncc2c(n1)-c1ccccc1CCC2 (configuration not stated)	·	·	·	·	4%[9.04 µM]	-17%
O=C1C=C(Nc2ccc(Cl)cc2)CC(c2ccc(Cl)cc2)C1 (configuration not stated)	-25%	?	-85*	-21%	?	?
CC(=O)c1ccc(NC(=O)CC23CC4CC(C2)CC(n2nnc(C)n2)(C4)C3)cc1	-5%	0%	-12	5%	?	13µM*
CCOc1ccc(OCC)c(NC(=O)c2nnn(Cc3cc(Br)ccc3OC)c2N)c1	·	·	·	·	-7%	-20%
COc1ccc(N2CC(C(=O)N/N=C/c3cc([N+](=O)[O-])ccc3O)CC2=O)cc1 (configuration not stated)	-1%	4%	96	?	-20%	?
CC(C)N(C(=O)CSc1nnc(NC(=O)C2CCC2)s1)C(C)C	1%	-11%	-11	2%	-9%	-9%
OC[C@@H](O)C(O)[C@H](O)CO	·	·	·	·	-5%	-5%
CCN(CC)C(=O)C1CCCN(c2ncnc3c2nc2n3CCCCC2)C1 (configuration not stated)	·	·	·	·	-23%	?
CCOC(=O)N1CCN(CC(O)COc2ccc3c(c2)CCC3)CC1 (configuration not stated)	6%	1%	5	4%	-10%	4%
CCc1ccc(C2c3[nH]c4ccccc4c3CCN2C(=O)c2cc[n+]([O-])cc2)cc1 (configuration not stated)	?	?	13	?	26µM*	16µM*
Cc1ccc(S(=O)(=O)N2CCCC2CNC(=O)C(=O)NC2CCCC2)cc1 (configuration not stated)	0%	-6%	28	-10%	?	?
Cc1cccc(C)c1NC(=O)C1C(c2ccc3c(c2)OCO3)=Nc2ccccc2N1C(=O)c1ccccn1 (configuration not stated)	·	-11%	40	-8%	?	21µM*
C#Cc1ccc(NC(=O)C2(C)CCN2C(=O)Cc2ccc(C(C)(C)C)cc2)cc1 (configuration not stated)	·	?	-3	10µM*	21µM*	?
CC(C)(C)c1cc(Cl)ccc1OCCn1ccnc1	1%	-24%	-53*	?	-4%	?
Cc1cc(C)cc(OCc2cc(=O)n3c4c(sc3n2)CCCC4)c1	·	·	·	·	-1%	7%
O=C(CCc1nc2ccccc2c(=O)[nH]1)N1CCN(C/C=C/c2ccccc2)CC1	-3%	-2%	23	-18%	7.3µM*	6.5µM*
SMILES	uPA generation	HT1080NT lethal	IL-1B inflam inh	HT1080 IDH1KD tx	TDP1 cell CPT	DT40 TDP1 no CPT
Cc1ccc(OCCn2nnc3sc4c(c3c2=O)CCC(C(C)(C)C)C4)cc1 (configuration not stated)	·	·	·	·	-23%	-20%
O=C(c1ccc(CS(=O)c2ccccc2Cl)o1)N1CCN(c2ccccn2)CC1 (configuration not stated)	?	?	-1	7.3µM*	3.7µM*	2.1µM*
COc1cccc(NC(=O)CN(C)C(=O)/C=C/c2cn(-c3ccccc3)nc2-c2ccc(OC)c(OC)c2)c1	2%	-9%	-24	-7%	?	18µM*
COc1ccc(NC(=O)c2ccc(-c3nc(CSc4ccccc4)c(C)o3)cc2)cc1OC	·	·	·	·	?	-14%
CCC(CN)CC(C)CCNCC(O)CNCC(C)CC(CC)CN (configuration not stated)	·	·	·	·	-1%	3%
Cc1cccc(NC(=O)c2c(NC(=O)c3ccco3)sc3c2CCC(C(C)(C)C)C3)c1 (configuration not stated)	·	·	·	·	5%	-2%
COc1ccc(NS(=O)(=O)c2ccc(Cl)c(N)c2)cc1Br	-1%	-24%	-13	-23%	8%	?
COc1cccc(/C=C(\C(=O)O)c2ccccc2)c1	-1%	17%	?	15%	4%	-3%
CCOC(=O)c1c(C)n(-c2ccccc2)c2ccc(OC(=O)c3ccccc3Cl)cc12	·	·	·	·	?	16µM*
Cc1cc(OCC(=O)Nc2ccncc2)cc(C)c1Br	-4%	-23%	-50*	10µM*	?	?
CCN(CC)S(=O)(=O)c1ccc(NC(=O)c2ccc(N3CCCC3=O)cc2)cc1	-5%	?	-2	-16%	?	?
COc1ccc(-n2c(-c3ccc(Br)cc3)n[nH]c2=S)cc1	-2%	-3%	0	6%	?	?
O.O=C([O-])CC([S-])C(=O)[O-].[Au+].[Na+].[Na+] (configuration not stated)	·	·	·	·	-22%	0%
COc1ccccc1CC(=O)Nc1ccc([N+](=O)[O-])cc1O	-8%	?	-63*	?	-4%	-29%
O=[N+]([O-])c1cccc(S(=O)(=O)NCCc2ccccc2)c1	-8%	7%	14	7%	-4%	-1%
O=c1nc2ccccc2c2n1CC(CN1CCN(c3ccccc3F)CC1)N2 (configuration not stated)	3%	1%	11	1%	?	13µM*
O=C(NCc1ccccn1)c1cc(Cl)ccc1OCc1ccccc1	3%	-9%	-53*	-19%	?	?

High-throughput results: PubChem BioAssay, National Center for Advancing Translational Sciences (NCATS)
